Assay results: PubChem BioAssay AID2551 (National Center for Advancing Translational Sciences (NCATS), 2010)
The whole screen tested about 310,000 compounds, of which about 17,000 (5.5%) were called active. A call without a number means that no potency is given here. Not shown: some 11% with an inconclusive outcome. This excerpt belongs to a sample that is enriched for actives. Values without a mark were called inactive. Calls come from the whole dose curve; as a rule, active = well fitted inhibition curve with a large enough effect; inconclusive = small, poorly fitted or top-dose-only effect, or effect the other way; inactive = no such curve, though single readings can be large or run the other way.
Note: nearly all actives have a fitted effect of over 60% in size.
Potency is the fitted concentration of half-maximal effect.

Each compound was assayed against Nuclear receptor ROR-gamma (Mus musculus) (UniProt P51450) (assay: qHTS for inhibitors of ROR gamma transcriptional activity). Conditions: Drosophila S2 Gal4-RORgamma UAS-luciferase reporter, 20 h; series mostly up to 53.6 µM.
Nuclear receptor ROR-gamma (Mus musculus), sequence (P51450 whole entry, looked up, the tested form may be a part): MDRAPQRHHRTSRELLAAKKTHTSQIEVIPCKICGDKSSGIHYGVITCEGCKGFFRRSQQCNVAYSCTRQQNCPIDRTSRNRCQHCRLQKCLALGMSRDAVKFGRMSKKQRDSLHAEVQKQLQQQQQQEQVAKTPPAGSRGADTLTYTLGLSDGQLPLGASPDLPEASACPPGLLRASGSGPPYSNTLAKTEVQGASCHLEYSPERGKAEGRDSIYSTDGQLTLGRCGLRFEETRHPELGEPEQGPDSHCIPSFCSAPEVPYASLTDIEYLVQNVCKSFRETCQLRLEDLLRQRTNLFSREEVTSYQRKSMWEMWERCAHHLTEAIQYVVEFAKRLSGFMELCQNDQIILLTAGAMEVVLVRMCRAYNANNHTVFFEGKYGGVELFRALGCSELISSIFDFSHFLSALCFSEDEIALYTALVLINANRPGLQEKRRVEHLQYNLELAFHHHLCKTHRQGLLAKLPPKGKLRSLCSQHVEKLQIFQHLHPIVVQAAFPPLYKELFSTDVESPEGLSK
Summary of the method: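 Drosophila S2 cells stably expressing Gal4-DBD/mouse RORγ fusion under metallothionein promoter plus UAS-luciferase; compound 1 h, then 700 uM CuSO4 induction for 20 h at ambient temperature; inhibition read as reduced luminescence.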
`Cn1c(=O)c2c(nc(NCCc3ccccc3)n2Cc2ccccc2)n(C)c1=O` was tested, and the Potency was 11.2 µM (active).
In the case of `COc1ccc(/C=N/NC(=O)c2cccc(C(F)(F)F)c2)cc1`, the Potency is reported as 12.6 µM (active).
With `CCOc1ccccc1-c1nc(CN2CCC(C(=O)N3CCOCC3)CC2)c(C)o1` the Potency was “inactive”.
In the case of `CCCC(=O)Nc1cccc(NC(=S)NC(=O)C(C)Oc2ccc(Cl)cc2Cl)c1` (centres undefined), the Potency is reported as 6.31 µM (active).
With `COC(=O)C1(O)CC(C(C)C)=NN1C(=O)c1ccc(Cl)cc1` (centres undefined) the Potency was 10 µM (active).
`CCc1cc(-c2n[nH]c(=S)n2CC(C)C)cs1` was tested, and the Potency was 2.51 µM (active).
For `O=C(N/N=C/c1ccccn1)c1cccc(NC(=O)c2ccc(Cl)cc2)c1`, the Potency was “inactive”.
For `CCCCCCn1cc(C(=O)O)c(=O)c2cc(F)c(N3CCCCC3)cc21`, the Potency was “inactive”.
In the case of `CN(CCO)S(=O)(=O)c1ccc2c(c1)C(=O)c1cc(S(=O)(=O)N(C)CCO)ccc1-2`, the Potency is reported as “inactive”.
For `CC(=O)Nc1ccc(NC(=O)C2CCCN(S(=O)(=O)c3ccc(Cl)cc3)C2)cc1` (centres undefined), the Potency was “inactive”.
`CC(=O)N/N=C(\C)c1ccc(Br)cc1Br` was tested, and the Potency was 10 µM (active).
`COc1ccc2nc(C)cc(Nc3cccc(C(=O)O)c3)c2c1` was tested, and the Potency was “inactive”.
In the case of `COc1ccc(OC)c(CCNC(=O)CCn2ccc3cc(S(=O)(=O)N4CCCC4)ccc32)c1`, the Potency is reported as “inactive”.
With `Cc1cccc(CN2CCC(n3nccc3NC(=O)c3ccccc3C)CC2)n1` the Potency was “inactive”.
With `Nc1nnn(CC(=O)N/N=C/c2ccccc2)n1` the Potency was “inactive”.
In the case of `O=C(Nc1ccccc1)C1CCN(C(=O)c2ccc(Br)cc2)CC1`, the Potency is reported as “inactive”.
With `COc1ccc(C(=O)Nc2ccc(NC(=O)C(C)C)nc2)cc1` the Potency was “inactive”.
In the case of `CCOc1cc(C2C(C(=O)c3ccco3)=C(O)C(=O)N2Cc2ccccc2)ccc1O` (centres undefined), the Potency is reported as “inactive”.
For `CCCc1nnc(NC(=O)CCC(=O)N2CCN(S(=O)(=O)c3ccc(OC)cc3)CC2)s1`, the Potency was “inactive”.
In the case of `COCCNC(=O)COc1ccc(N(C)S(=O)(=O)c2ccc3ccccc3c2)cc1`, the Potency is reported as “inactive”.
For `CCOc1ccccc1Oc1cn[nH]c1-c1ccc(OC)cc1O`, the Potency was 8.91 µM (active).
In the case of `CC(=O)N1CCOc2ccc(S(=O)(=O)N3CCC(C(=O)Nc4ccccc4F)CC3)cc21`, the Potency is reported as “inactive”.
With `COc1ccc(N2CCN(C(=O)[C@@H](NC(=O)c3cc(OC)cc(OC)c3)C(C)C)CC2)cc1` the Potency was “inactive”.
`COc1ccc(-c2nc3c(s2)CCc2onc(-c4ccc(OC)cc4)c2-3)cc1` was tested, and the Potency was “inactive”.
In the case of `COc1cc(C2C3=C(CCCC3=O)OC3=C2C(=O)CCC3)ccc1OCC(=O)Nc1ccccc1`, the Potency is reported as “inactive”.
`CCOC(=O)N1CCN(C(=O)C(C)NC(=O)c2ccco2)CC1` (centres undefined) was tested, and the Potency was “inactive”.
With `COc1ccc(C2=NOC3(CC(=O)N(c4ccc(C)cc4)C3=O)C2)cc1` (centres undefined) the Potency was “inactive”.
`CCOC(=O)c1cc2c(nc1NC(=S)Nc1ccccc1)CC(C)(CC)OC2` (centres undefined) was tested, and the Potency was 3.55 µM (active).
In the case of `Cc1cnc(NC(=O)CSc2nnc(C)s2)s1`, the Potency is reported as “inactive”.
`COc1ccc(OCc2cc(C(=O)N3CCCC3)no2)c2ccccc12` was tested, and the Potency was “inactive”.
For `CCCCN(CCCC)CCNC(=O)CN1C(=O)COc2ccc(S(=O)(=O)N3CCOCC3)cc21`, the Potency was “inactive”.
In the case of `O=C(NCc1ccccc1)C(c1ccccc1)N(C(=O)c1csnn1)c1ccc(F)cc1` (centres undefined), the Potency is reported as “inactive”.
For `S=c1[nH]ccn1-c1ccc(Cl)cc1`, the Potency was 3.55 µM (active).
`O=C(NC1CC1)C(Cc1ccccc1)NS(=O)(=O)c1ccccc1F` (centres undefined) was tested, and the Potency was “inactive”.
In the case of `O=C(CNC(=O)c1ccc(Br)o1)NCC1CCCO1` (centres undefined), the Potency is reported as “inactive”.
With `CCOC(=O)CNC(=O)CSc1ncccc1-c1nc2ccccc2[nH]1` the Potency was “inactive”.
With `CC1CN/C(=C\C(=O)c2ccc(Br)cc2)C(=O)N1` (centres undefined) the Potency was 12.6 µM (active).
For `Cc1onc(C(=O)Nc2ccc3c(c2)OCO3)c1[N+](=O)[O-]`, the Potency was “inactive”.
`Cc1ccc(SC(C)C(=O)NCc2ccc(F)cc2)cc1` (centres undefined) was tested, and the Potency was “inactive”.
With `CCOc1ccc(/C=N/Nc2nncc(-c3ccccc3)n2)cc1OC` the Potency was “inactive”.
In the case of `CCC(C)C(=O)Nc1ccccc1N1CCN(c2ccc(F)cc2)CC1` (centres undefined), the activity change, negative = inhibition is reported as -20.4% [at 1.91 µM].
In the case of `CC(C)c1ccc2oc(=O)cc(CN3CCN(Cc4ccccc4)CC3)c2c1`, the Potency is reported as “inactive”.
With `CCc1ccc(/C=N/NC(=O)c2ccc(OC3CCCC3)cc2)s1` the Potency was 11.2 µM (active).
With `CCc1ccc(C(=O)COC(=O)c2ccco2)cc1` the Potency was “inactive”.
With `O=C(NCCO)C(=O)NCC(c1ccc2c(c1)OCO2)N1CCN(c2ccc(F)cc2)CC1` (centres undefined) the Potency was “inactive”.
In the case of `Cc1ccnc(NC(=O)c2ccoc2C)c1`, the Potency is reported as “inactive”.
In the case of `Cc1ccc(NC(=S)NCCc2ccc(Cl)cc2)c(C)c1`, the Potency is reported as 2.82 µM (active).
In the case of `S=C(NNC(=S)NC1CC2C=CC1C2)NC1CC2C=CC1C2` (centres undefined), the Potency is reported as “inactive”.
With `O=C(NCc1ccc2c(c1)OCO2)c1ccc2c(c1)C(=O)N(CC1CCCO1)C2=O` (centres undefined) the Potency was “inactive”.
`COCC(C)n1c(C)cc(C(=O)COc2ccc(C)nc2[N+](=O)[O-])c1C` (centres undefined) was tested, and the Potency was 12.6 µM (active).
In the case of `CC(=O)c1ccc2c(c1)OCCOCCOc1ccc(C(C)=O)cc1OCCOCCO2`, the Potency is reported as “inactive”.
`O=C(Nc1ccccc1C(=O)O)c1ccc(N2C(=O)C3CC=CCC3C2=O)cc1` (centres undefined) was tested, and the Potency was “inactive”.
For `CCOc1ccc(NC(=O)c2nc(SCC)ncc2Cl)cc1`, the Potency was “inactive”.
With `Cc1ccc(CNC(=O)CCS(=O)(=O)c2ccc3c(c2)CC(C)N3C(=O)C2CC2)o1` (centres undefined) the Potency was “inactive”.
With `C=C(C)COc1ccc(-c2n[nH]c(C)c2-c2ccccc2OC)c(O)c1` the Potency was 14.1 µM (active).
`O=C(/C=C/c1ccc(F)cc1)NC(=S)NNC(=O)c1cccnc1` was tested, and the Potency was 11.2 µM (active).
`COc1ccc(CNC(=O)C(NS(=O)(=O)c2cccc3nsnc23)C(C)C)cc1` (centres undefined) was tested, and the Potency was “inactive”.
In the case of `COc1cccc(N(CC(=O)NC2CCCCCC2)S(=O)(=O)c2ccccc2)c1`, the Potency is reported as “inactive”.
With `CC(C)c1cc(C(=O)N/N=C/C(Br)=C/c2ccccc2)n[nH]1` the Potency was “inactive”.
For `CSc1ccc(CCNC(=O)CS(=O)(=O)Cc2nc(-c3ccccc3F)oc2C)cc1`, the Potency was “inactive”.
For `CC(Oc1ccccc1[N+](=O)[O-])C(=O)N/N=C/c1ccoc1` (centres undefined), the Potency was “inactive”.
In the case of `CCN1CC=C2C(C#N)=C(N)C(C#N)(C#N)[C@H](c3ccoc3)[C@H]2C1`, the Potency is reported as “inactive”.
For `Cc1ccc(S(=O)(=O)N(CCCN(C)C)Cc2ccc3c(c2)OCO3)cc1`, the Potency was “inactive”.
In the case of `COC(=O)c1ccc(CSc2ccccc2C)o1`, the Potency is reported as “inactive”.
For `C=CCn1c(COc2ccccc2)nnc1SCC(=O)NCC(=O)OCC`, the Potency was “inactive”.
With `C=CCNC(=S)N/N=C/c1ccc(C)s1` the Potency was “inactive”.
In the case of `COc1ccc(/C=C2\SC(=O)N(CCC(=O)NC3CCS(=O)(=O)C3)C2=O)cc1` (centres undefined), the Potency is reported as “inactive”.
With `COc1ccc(C/C(C)=N/NC(=O)c2ccncc2)cc1` the Potency was “inactive”.
With `COc1cccc(CNn2cn[nH]c2=S)c1OCc1ccccc1` the Potency was 2.51 µM (active).
For `CCc1ccc(NC(=O)C(=O)NNC(=O)c2cccs2)cc1`, the Potency was “inactive”.
`Cc1ccc(C(=O)N/C(=C\c2cn(S(=O)(=O)N(C)C)c3ccccc23)C(=O)N2CCCC2)cc1` was tested, and the Potency was “inactive”.
In the case of `CCC1OC(c2ccc([N+](=O)[O-])cc2)=Nc2ccccc21` (centres undefined), the Potency is reported as “inactive”.
`Cc1ccc(NC(=O)CN(C)Cc2ccc(F)cc2)c([N+](=O)[O-])c1` was tested, and the Potency was “inactive”.
In the case of `Cc1ccc(OCC(=O)NCCCNC(=O)c2ccco2)cc1C`, the Potency is reported as “inactive”.
`Cc1cccc2c1cnn2C(=O)CCC(=O)NC1CCCCC1` was tested, and the Potency was “inactive”.
With `O=C(CN(c1cc(C(F)(F)F)ccc1Cl)S(=O)(=O)c1ccccc1)NCc1cccnc1` the Potency was “inactive”.
`O=C(CCOc1ccccc1)NCc1ccccc1` showed an activity change, negative = inhibition of 5.22% [at 0.365 µM].
With `CC(c1ccccn1)N(C)C(=O)c1ccc2nc(Cc3cccc(Cl)c3)oc2c1` (centres undefined) the Potency was “inactive”.
Compound `Cc1ccc(NC(=O)c2cc(-c3ccc(C)o3)nc3ccccc23)nc1` has an activity change, negative = inhibition of -10.5% [at 0.365 µM].
For `O=C(Cc1csc(Nc2nc(=S)[nH]c3ccccc23)n1)NCCCN1CCN(c2cccc(Cl)c2)CC1`, the Potency was 2.51 µM (active).
For `CCCc1nc(SCC(=O)Nc2ccc(S(=O)(=O)N(C)C)cc2)c2ccccc2n1`, the activity change, negative = inhibition was 7.51% [at 10 µM].
In the case of `Cc1c2cnn(CC(=O)NCCCN3CC(C)CC(C)C3)c(=O)c2c(C)n1Cc1ccc(Cl)cc1` (centres undefined), the Potency is reported as “inactive”.
`COc1cccc(C(=O)NNS(=O)(=O)c2ccc(F)cc2)c1` was tested, and the Potency was “inactive”.
In the case of `COc1cc(Cl)ccc1OCc1cc(C(=O)N2CC[C@@H]3CCCC[C@H]3C2)no1`, the Potency is reported as “inactive”.
With `CC1=NN(C(=O)CCCc2ccccc2)C(O)(C(F)(F)F)C1` (centres undefined) the Potency was 4.47 µM (active).
In the case of `Cc1ccc(S(=O)(=O)N2CCOCC2)cc1C(=O)NCc1ccc(F)cc1`, the Potency is reported as “inactive”.
For `COc1ccc(Cn2c(=S)[nH]c3cc(C(=O)N4CCCCC4)ccc3c2=O)cc1`, the Potency was 8.91 µM (active).
`COC(=O)c1sccc1NC(=O)c1ccc(Cl)cc1` was tested, and the Potency was “inactive”.
For `CCOC(=O)C1=C(c2ccccc2)NC(=O)NC1c1cc(OC)c(OC)cc1OC` (centres undefined), the Potency was “inactive”.
For `O=C(O)c1ccc(S(=O)(=O)N2CCC(Cc3ccccc3)CC2)cc1`, the Potency was “inactive”.
In the case of `Cc1cc(/C=C2\SC(=O)N(C)C2=O)c(C)n1-c1cccc(C(=O)O)c1`, the Potency is reported as “inactive”.
With `CCn1nnnc1SCC(=O)Nc1ccc(N(C)C)cc1` the Potency was “inactive”.
In the case of `Cc1ccc2nc(-c3ccc(NC(=O)CN(C)S(=O)(=O)c4ccccc4)cc3)sc2c1`, the Potency is reported as 2 µM (active).
With `CS(=O)(=O)N(CC(=O)N1CCCCCC1)c1cccc(Cl)c1Cl` the Potency was “inactive”.
`COCCNC(=S)N(Cc1cccnc1)Cc1ccc(OC)c(OC)c1` was tested, and the Potency was “inactive”.
With `CN(C)CCCNC(=S)NCc1ccc(Cl)cc1` the Potency was “inactive”.
In the case of `CC(=O)N1CCC(C(=O)OCc2ccc(Cl)cc2)(c2ccccc2)CC1`, the Potency is reported as “inactive”.
In the case of `Cc1ccsc1C(=O)OCC(=O)c1cc(C)n(CC2CCCO2)c1C` (centres undefined), the Potency is reported as 3.98 µM (active).
For `O=C(/C=C/c1ccc2c(c1)OCO2)NCc1cn2cc(Cl)ccc2n1`, the Potency was “inactive”.
`CC1(C)C2CC=C(/C=N/NC(=O)C3CC3)C1C2` (centres undefined) was tested, and the Potency was “inactive”.
For `O=C(Cn1ncc2c3ccccc3n(Cc3ccccc3)c2c1=O)NCCCN1CCOCC1`, the Potency was “inactive”.
With `Cc1ccc(S(=O)(=O)NCC(=O)Nc2ccc3c(c2)OCCO3)cc1` the Potency was “inactive”.
In the case of `O=C(NC1CCCCCCC1)c1cccs1`, the Potency is reported as “inactive”.
With `Cc1cccnc1NC(=O)Cn1c(=O)oc2ccccc21` the Potency was “inactive”.
